Rows were chosen to be rich in hits. Some 12% of all compounds tested hit in one or more screens of this group.
HP1b chromo inh: HP1-beta chromodomain-methylated histone interaction inhibition; Potency, µM (doses to about 114 µM), usual class: inhibitors; AlphaScreen HP1-beta / biotin-H3K9me3 peptide binding; 0.56% of 390,000 active; AID 540317; also: nearly all actives have a fitted effect of over 70% in size
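HP1-beta protein (50 nM final) preincubated 30 min at room temperature with biotinylated H3(1-18)K9me3 peptide (50 nM) in PBS pH 7.4, 0.01% Tween-20, then compound added for 30 min. AlphaScreen streptavidin donor/nickel chelate acceptor beads (10 ug/mL final), 30 min dark, luminescence read.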
PI5P4K alpha inh: inhibitors of human PI5P4K alpha | P48426 | PI5P4Kalpha enzyme, ADP-Glo luminescence, 60 min; hits give low values | max response, % | 1.2% of 330,000 active; active = max response of -50% or lower; inconclusive = between -30% and -50%; inactive = -30% or higher; also: value at the top dose of about 77 µM
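ADP-Glo luminescence end-point read after a 60 min room-temperature kinase reaction of PI5P4Kalpha plus substrate, initiated with ATP at 5 microM final. Buffer: 0.038 M HEPES pH 7.4, EGTA, 0.1% CHAPS, 5% DMSO.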
BAZ2B block: inhibitors of human BAZ2B bromodomain. Potency, µM (series often up to 114 µM), most hits filed as inhibitors. 4.4% of 360,000 active. AID 504333. AlphaScreen BAZ2B-H3K14Ac peptide displacement; also: nearly all actives have a fitted effect of over 60% in size
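Compounds, titrated to a top concentration of 110 uM, were incubated 30 min at room temperature with preformed BAZ2B/acetyl-K14 H3 peptide complex (50 nM each). Proximity signal was measured by AlphaScreen after 20 min with beads.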
JMJD2A Tudor: blocks the human JMJD2A Tudor domain; 4.4% of 390,000 active; AID 504339; AlphaScreen JMJD2A-Tudor / H3K4me3 peptide binding; O75164; Potency, µM (titrated, usually from 114 µM), hits mostly inhibitors; also: nearly all actives have a fitted effect of over 50% in size
G9a inh: G9a (human) methyltransferase inhibition; Q96KQ7; G9a H3K9 monomethylation, AlphaScreen, 2 h; Potency, µM (titrated, usually from 102 µM), hits mostly inhibitors; 8.8% of 350,000 active; also: nearly all actives have a fitted effect of over 75% in size
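Methyltransferase reactions run at room temperature for 2 h (20 nM enzyme, 500 nM biotin-H3K9 peptide, 20 uM SAM) after a 15 min compound preincubation; product detected by AlphaScreen beads and anti-H3K9me1 antibody.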
PLK1 PBD block: inhibitors of human PLK1 polo-box domain binding | P53350 | 2.8% of 360,000 active | Plk1 PBD binding of FITC phosphopeptide, fluorescence polarization | AID 720504 | Potency, µM, usual class: inhibitors; also: series mostly up to about 57 µM; nearly all actives have a fitted effect of over 65% in size
Target sequence (P53350 whole entry, looked up, the tested form may be a part): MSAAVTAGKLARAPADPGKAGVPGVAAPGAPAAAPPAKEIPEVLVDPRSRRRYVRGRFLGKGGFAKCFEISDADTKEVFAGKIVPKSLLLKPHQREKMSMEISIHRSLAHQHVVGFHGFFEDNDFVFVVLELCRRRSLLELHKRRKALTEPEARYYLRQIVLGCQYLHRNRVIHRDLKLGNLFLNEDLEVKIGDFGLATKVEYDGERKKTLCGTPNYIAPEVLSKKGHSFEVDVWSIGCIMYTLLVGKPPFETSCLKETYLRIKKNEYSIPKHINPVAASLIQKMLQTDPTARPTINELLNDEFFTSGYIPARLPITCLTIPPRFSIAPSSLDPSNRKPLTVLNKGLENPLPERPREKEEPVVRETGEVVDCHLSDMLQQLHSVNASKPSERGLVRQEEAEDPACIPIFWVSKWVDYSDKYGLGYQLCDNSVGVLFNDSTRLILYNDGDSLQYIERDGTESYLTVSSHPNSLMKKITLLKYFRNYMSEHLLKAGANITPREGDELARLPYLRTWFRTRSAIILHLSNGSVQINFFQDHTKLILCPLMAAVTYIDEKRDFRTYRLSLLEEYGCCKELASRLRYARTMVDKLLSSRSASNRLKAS
Large screens that a line does not name were inactive; ! = repeats disagree. Unless noted, calls follow the shape of the dose curve; as a rule, active = well fitted curve in the direction sought with a large enough effect; inconclusive = small, poorly fitted or top-dose-only effect, or another doubt; inactive = no such curve, though single readings can be large; an effect the other way counts as inactive or inconclusive.

O=C1Nc2cccc3c2N(CCC3)C2=C1CCC2	none (no result: HP1b chromo inh, BAZ2B block, JMJD2A Tudor, G9a inh)
Cc1cc(C)cc(NC(=O)CCn2c(=S)[nH]c3ccccc3c2=O)c1	none
CCSc1nnc(SCC(=O)N2CCN(C(=O)c3ccco3)CC2)s1	none
COCCNc1nnc(SCC(=O)Nc2sc3c(c2C(=O)c2ccccc2)CCCC3)s1	HP1b chromo inh inconclusive, BAZ2B block inconclusive, JMJD2A Tudor inconclusive, G9a inh 44.7µM
CC(C)Cc1cc(C(=O)Nc2sc3c(c2C#N)CCCC3)no1	PLK1 PBD block inconclusive
COc1cc(C)c(NC(=O)C(=S)NCCc2ccccc2)cc1C	HP1b chromo inh inconclusive, G9a inh inconclusive, PLK1 PBD block 12µM
Cc1ccc(S(=O)(=O)Cn2nnnc2C(c2ccccn2)N2CCN(c3ccccc3)CC2)cc1 (centres undefined)	BAZ2B block inconclusive, G9a inh 35µM (no result: PI5P4K alpha inh)
COc1ccc(C)cc1Nc1n[n+](-c2ccccc2)c(-c2c(OC)ccc3ccccc23)s1	PI5P4K alpha inh -54, BAZ2B block inconclusive, JMJD2A Tudor inconclusive
Cc1ncc(CN2CCCC(C(=O)Nc3ccc(-n4ccnc4C)cc3)C2)cn1 (centres undefined)	none
CNC(=S)N(C)/N=C1/C(=O)N(Cc2c(Cl)cccc2Cl)c2ccccc21	BAZ2B block 25µM, JMJD2A Tudor 5µM
CCOC(=O)C1=C(C)N(CCCC(=O)O)C(=O)NC1c1cccc(OC)c1 (centres undefined)	PI5P4K alpha inh inconclusive (no result: BAZ2B block, G9a inh)
COCCN1CN=C(Nc2nc3ccccc3o2)NC1	JMJD2A Tudor inconclusive, G9a inh 71µM
O=S(=O)(Nc1nc2ccccc2nc1Cl)c1cccc(C(F)(F)F)c1	none
NC(=O)CC[C@@H]1NC(=O)[C@@H]2CCCN2C(=O)c2cc([N+](=O)[O-])cc(I)c2NCCCC[C@@H](C(=O)NC(CC(=O)O)C(N)=O)NC1=O (some centres undefined)	G9a inh 56µM
C#CCOCCOCCOCCNc1nc(N2CCN(C(=O)CCCCCCCCCCNC(=O)Cn3cc(CCCCCN)nn3)CC2)nc(N2CCN(C(=O)CCCCCCCCCCNC(=O)Cn3cc(CCCCCN)nn3)CC2)n1	HP1b chromo inh inconclusive, PI5P4K alpha inh -64, BAZ2B block 56µM, JMJD2A Tudor 56µM
O=C(NCCCNC(=O)c1cncc(O)c1)c1cncc(O)c1	BAZ2B block inconclusive, G9a inh 50µM, PLK1 PBD block inconclusive
Cc1cc(C)c2nc(NNC(=O)c3ccc(S(=O)(=O)N4CCCCC4)cc3)sc2c1	BAZ2B block inconclusive, JMJD2A Tudor inconclusive, G9a inh 25µM
N#Cc1ccc(C(=O)OCC(=O)N2CCOCC2)cc1	G9a inh 50µM
Cc1cccc(N2CCN(c3ccc(C(=O)O)cc3NC(=O)c3cccc(Cl)c3)CC2C)c1 (centres undefined)	BAZ2B block inconclusive, JMJD2A Tudor 56µM (no result: PI5P4K alpha inh, PLK1 PBD block)
COC(=O)C1=C(C)N(CCCC(=O)O)C(=O)NC1c1cccs1 (centres undefined)	PI5P4K alpha inh -73, G9a inh inconclusive
CCN(CC)S(=O)(=O)c1ccc2c(c1)N(CC(=O)Nc1c(C)cccc1C)C(=O)C1CCCN21 (centres undefined)	none (no result: PI5P4K alpha inh, PLK1 PBD block)
Cc1cc(=O)oc2cc(NC(=O)CCOc3ccccc3)ccc12	none
C#CCSc1nsc(SCC#C)c1C#N	HP1b chromo inh inconclusive, JMJD2A Tudor 56µM, PLK1 PBD block inconclusive (no result: PI5P4K alpha inh)
COc1cc(OC)cc(-c2nnc3n2N=C(c2ccc(OC)c(OC)c2)CS3)c1	none (no result: HP1b chromo inh, PI5P4K alpha inh, BAZ2B block, G9a inh, PLK1 PBD block)
COc1cccc(/C=N/N2CCN(C3c4ccccc4-c4ccccc43)CC2)c1O	JMJD2A Tudor inconclusive, G9a inh 35µM
NC(=O)CC[C@@H]1NC(=O)[C@@H]2CCCN2C(=O)c2cc([N+](=O)[O-])cc(I)c2NCCC[C@@H](C(N)=O)NC1=O	G9a inh 45µM
CCN1C(=O)N[C@@H](CCc2ccccc2)C(C(C)=O)=C1C	JMJD2A Tudor inconclusive, PLK1 PBD block 27µM (no result: BAZ2B block, G9a inh)
CSc1nc2nc3c(cc2c(=O)n1-c1ccc(C)cc1)COC(C)(C)C3	G9a inh inconclusive
COc1ccc(C2Nc3ccccc3C(=O)N2Cc2ccccc2)cc1COc1ccc(F)cc1 (centres undefined)	none (no result: HP1b chromo inh, PI5P4K alpha inh, BAZ2B block, G9a inh, PLK1 PBD block)
c1cncc(-c2nc(NCC3COc4ccccc4O3)c3ccccc3n2)c1 (centres undefined)	G9a inh 50µM
C(=N\N1CCN(C2c3ccccc3-c3ccccc32)CC1)/c1ccncc1	HP1b chromo inh inconclusive, BAZ2B block 35µM, JMJD2A Tudor 45µM, G9a inh inconclusive
O=C(Cn1nc(-c2ccc(Cl)cc2)ccc1=O)NCC1CCCO1 (centres undefined)	none
O=c1[nH]c2ccccc2nc1NCc1ccccc1	none
Cc1ccc(CNC(=O)c2ccc(CS(=O)Cc3ccccc3Cl)o2)cc1 (centres undefined)	none

Screens from PubChem BioAssay.
